This note sets out measurements from PubChem BioAssay.

The nature of assay [1]: anti-His antibody binders, primary screen, artefact control for SMM control protein annotation, biochemical, small-molecule microarray, 635 nm fluorescence (AID 1128).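 Note: score merges feature fluorescence with signal-to-noise for each printed compound spot.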 The conditions noted are these: anti-His Alexa647 antibody binding, higher = more signal.
Assay [2] concerns Human papillomavirus type 1a E7 protein (residues 1-88). The assay is described as follows: HPV1a E7 small-molecule binders, primary screen, biochemical, small-molecule microarray, residues 1-88, 635 nm (AID 1129). The conditions noted are these: small-molecule microarray binding, fluorescence 635 nm; higher = more signal.
For assay [3], the target named is Focal adhesion kinase 1 (Homo sapiens) (UniProt Q05397). The assay is described as follows: small-molecule microarray binders of FAK, primary screen, biochemical, 635/667 nm fluorescence, BSA, DTT (AID 1130).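 Note: composite of spot emission at 667 nm and signal to noise over triplicate slides.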 The note with it: PTK2 binding, 635 nm fluorescence, higher = more signal.
For assay [4], the system named is Fibrinogen (Alexa647-labelled). The assay is described as follows: fibrinogen binders on compound microarrays, profiling panel, artefact control for SMM control-protein annotation, biochemical, small-molecule microarray, 635/667 nm fluorescence (AID 1131).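 Note: z-score merges 667 nm fluorescence with per-spot signal-to-noise over triplicate slides.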 The note with it: fibrinogen-A647 binding fluorescence, higher = more signal.
For assay [5], the target named is Follistatin (Homo sapiens) (UniProt P19883). The assay is described as follows: follistatin binders on small-molecule microarrays, primary screen, biochemical, small-molecule microarray, 635/667 nm fluorescence (AID 1132). The note with it: FST binding, 635 nm fluorescence, higher = more signal.
Assay [6] deals with Fibroblast growth factor 2 (Homo sapiens) (UniProt P09038). The assay is described as follows: FGF2 binders on small-molecule microarrays, primary screen, biochemical, small-molecule microarray, 635/667 nm fluorescence (AID 1133). The conditions noted are these: small-molecule microarray binding, FGF2, fluorescence 635/667; higher = more signal.
A short description of assay [7]: mitochondrial membrane potential change in A549 cells, profiling panel, cell-based, JC-1 fluorescence, basal, 24 h, 100 nL (AID 1138).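 Note: A549 lung adenocarcinoma cells under basal conditions with no added stimulus; test concentration not given here.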 The conditions noted are these: higher = more signal.
The next assay deals with Lefty1. The assay is described as follows: Lefty1 binders on small-molecule microarrays, primary screen, biochemical, small-molecule microarray, 635/667 nm fluorescence (AID 1139). The note with it: small-molecule microarray binding, fluorescence 635/667; higher = more signal.
In assay [8] the test system is wheat germ agglutinin (Triticum aestivum), Alexa647-labelled. The assay is described as follows: wheat germ agglutinin binders on compound microarrays, profiling panel, artefact control for SMM control-protein annotation, biochemical, small-molecule microarray, 635/667 nm fluorescence (AID 1140).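 Note: score merges 667 nm feature emission with signal to noise over triplicate slides.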 The note with it: WGA-A647 binding, 635 nm fluorescence, higher = more signal.

In assay [9] the target is Luciferin 4-monooxygenase (Photinus pyralis) (UniProt P08659). The assay is described as follows: firefly luciferase enzyme inhibitors, primary screen, biochemical, luminescence, purified enzyme, 2006 set (AID 1141).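 Note: cell-free assay with purified firefly luciferase at 100 ng per well in PBS; test concentration not given here.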 The conditions noted are these: SteadyGlo luminescence, 30 min, higher = more signal, called active from +8 up or from −8 down.
The test system of assay [10] is Wnt5a (protein binding on small-molecule microarray). The assay is described as follows: Wnt5a binders on small-molecule microarray, primary screen, biophysical, 635/667 nm fluorescence (AID 1142).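 Note: fluorescence read at 667 nm with signal to noise per printed feature.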 The conditions noted are these: 635 nm fluorescence, higher = more signal.
The nature of assay [11]: cell viability in Huh7 cells, primary screen, cytotoxicity control for HCV replication inhibitor project, CellTiter-Glo luminescence, basal, 48 h (AID 1143).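 Note: Huh7 hepatoma cells carrying a hepatitis C replication reporter with no stimulus; test concentration not given here.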 The conditions noted are these: Huh7 HCV replicon, higher = more signal, called active from +8 up or from −8 down. On the technique in general: In ATP-based viability assays light output follows the ATP content of the culture.

Assay [12] is described as follows: P. aeruginosa biofilm formation inhibitors, primary screen, PAO1 strain, BacTiter-Glo luminescence, LB-PBS (AID 1144). The note with it: 12 h, higher = more signal.
Assay [13] is described as follows: CREB reporter modulators without forskolin, primary screen, cell-based, PC12, CRE-LacZ reporter, unstimulated (AID 1145). The note with it: no forskolin, luminescence, 4.5 h, higher = more signal, called active from +8 up or from −8 down.
The nature of assay [14]: CREB reporter modulators under forskolin, primary screen, cell-based, PC12, CRE-LacZ reporter, forskolin-stimulated (AID 1146).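 Note: PC12 cells with 6xCRE LacZ reporter stimulated by forskolin 10 µM; beta-galactosidase reporter signal reflecting CREB driven transcription.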 The conditions noted are these: luminescence, 4.5 h, higher = more signal, called active from +8 up or from −8 down.
The target in assay [15] is Streptavidin (Streptomyces avidinii) (UniProt P22629). The assay is described as follows: streptavidin binders on small-molecule microarray, primary screen, artefact control for SMM compound annotation, biophysical, 635/667 nm fluorescence (AID 1147).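 Note: signal reflects streptavidin binding to arrayed compounds as a control protein.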 The conditions noted are these: streptavidin binding, higher = more signal.
A short description of assay [16]: small-molecule binders of probe aInhba, primary screen, biochemical, small-molecule microarray, 635/667 nm fluorescence (AID 1148).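 Note: score merges 667nm spot fluorescence with signal-to-noise for antibody binding to printed compounds.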 The note with it: higher = more signal.
For assay [17], the target named is Torsin-1A (Homo sapiens) (UniProt O14656). The assay is described as follows: torsin A binders from cell lysate, primary screen, small-molecule microarray, wild-type, 635/667 nm (AID 1149). The conditions noted are these: COS7 hTOR1A-WT lysate, 635 nm fluorescence, higher = more signal.
For assay [18] the target is unchanged. The assay is described as follows: small-molecule binders of mutant TOR1A in lysate, primary screen, cell lysate, small-molecule microarray, COS7 lysate, 635/667 nm fluorescence (AID 1150).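 Note: score pools 667 nm emission and signal to noise measuring lysate protein binding.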 The note with it: COS7 hTOR1A mutant lysate, 635 nm fluorescence, higher = more signal.
Assay [19] has as its system Sonic hedgehog protein (Shh). The assay is described as follows: small-molecule binders of Shh protein, primary screen, biochemical, small-molecule microarray, 635/667 nm fluorescence (AID 1151).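 Note: Shh protein binding to compounds spotted on small-molecule microarray slides; score combines spot fluorescence intensity with signal-to-noise across triplicate slides.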 The conditions noted are these: small-molecule microarray binding, 635 nm fluorescence; higher = more signal.

The source made the active and inactive calls. Unless noted, the rule behind the calls is not given here.

Focal adhesion kinase 1 (Homo sapiens), sequence (Q05397 whole entry, looked up): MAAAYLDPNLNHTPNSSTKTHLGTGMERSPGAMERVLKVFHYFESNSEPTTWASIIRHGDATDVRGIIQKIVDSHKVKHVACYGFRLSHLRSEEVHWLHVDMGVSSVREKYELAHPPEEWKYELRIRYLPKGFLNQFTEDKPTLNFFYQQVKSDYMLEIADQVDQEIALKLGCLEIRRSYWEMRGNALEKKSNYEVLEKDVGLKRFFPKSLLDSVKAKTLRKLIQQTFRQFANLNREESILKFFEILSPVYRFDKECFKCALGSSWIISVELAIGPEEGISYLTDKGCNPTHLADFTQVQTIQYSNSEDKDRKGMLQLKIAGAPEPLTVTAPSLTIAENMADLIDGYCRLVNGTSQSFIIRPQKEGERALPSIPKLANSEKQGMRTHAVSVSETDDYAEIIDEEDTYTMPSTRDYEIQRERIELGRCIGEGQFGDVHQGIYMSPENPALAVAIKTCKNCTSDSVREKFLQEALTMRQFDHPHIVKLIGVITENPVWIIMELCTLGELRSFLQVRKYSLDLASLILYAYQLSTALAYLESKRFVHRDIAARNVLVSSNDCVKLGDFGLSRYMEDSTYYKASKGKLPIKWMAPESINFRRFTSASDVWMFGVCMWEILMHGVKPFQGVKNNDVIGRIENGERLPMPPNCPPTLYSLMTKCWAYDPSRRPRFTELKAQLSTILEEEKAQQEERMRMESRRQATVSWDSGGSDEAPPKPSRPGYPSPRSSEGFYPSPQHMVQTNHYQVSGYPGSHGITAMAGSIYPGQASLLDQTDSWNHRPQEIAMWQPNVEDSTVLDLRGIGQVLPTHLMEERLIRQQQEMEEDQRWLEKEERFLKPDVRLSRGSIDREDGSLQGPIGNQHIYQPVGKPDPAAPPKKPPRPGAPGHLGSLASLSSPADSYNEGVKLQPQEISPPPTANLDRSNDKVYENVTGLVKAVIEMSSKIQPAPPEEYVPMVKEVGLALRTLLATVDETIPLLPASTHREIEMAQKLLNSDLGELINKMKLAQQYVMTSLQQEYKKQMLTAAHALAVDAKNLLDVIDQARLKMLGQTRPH
Streptavidin (Streptomyces avidinii), sequence (P22629 whole entry, looked up): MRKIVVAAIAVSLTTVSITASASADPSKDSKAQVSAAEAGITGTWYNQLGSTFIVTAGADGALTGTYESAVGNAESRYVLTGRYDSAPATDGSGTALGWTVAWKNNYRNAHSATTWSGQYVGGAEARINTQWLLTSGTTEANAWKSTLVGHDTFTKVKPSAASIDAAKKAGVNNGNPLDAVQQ
Luciferin 4-monooxygenase (Photinus pyralis), sequence (P08659 whole entry, looked up): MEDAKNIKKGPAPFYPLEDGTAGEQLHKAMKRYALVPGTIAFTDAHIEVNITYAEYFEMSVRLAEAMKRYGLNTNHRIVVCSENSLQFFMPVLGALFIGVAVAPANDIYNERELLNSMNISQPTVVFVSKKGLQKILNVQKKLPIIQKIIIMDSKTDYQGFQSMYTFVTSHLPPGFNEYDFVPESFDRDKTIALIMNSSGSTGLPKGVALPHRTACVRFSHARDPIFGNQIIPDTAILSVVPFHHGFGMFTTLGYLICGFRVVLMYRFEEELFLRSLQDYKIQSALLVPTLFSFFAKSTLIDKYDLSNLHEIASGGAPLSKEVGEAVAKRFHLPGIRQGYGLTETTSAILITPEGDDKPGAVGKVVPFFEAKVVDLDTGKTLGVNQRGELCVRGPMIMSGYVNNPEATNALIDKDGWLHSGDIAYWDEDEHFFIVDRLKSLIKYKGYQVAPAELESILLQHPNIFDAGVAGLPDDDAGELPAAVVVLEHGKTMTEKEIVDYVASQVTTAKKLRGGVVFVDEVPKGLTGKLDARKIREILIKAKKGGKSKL
Fibroblast growth factor 2 (Homo sapiens), sequence (P09038 whole entry, looked up): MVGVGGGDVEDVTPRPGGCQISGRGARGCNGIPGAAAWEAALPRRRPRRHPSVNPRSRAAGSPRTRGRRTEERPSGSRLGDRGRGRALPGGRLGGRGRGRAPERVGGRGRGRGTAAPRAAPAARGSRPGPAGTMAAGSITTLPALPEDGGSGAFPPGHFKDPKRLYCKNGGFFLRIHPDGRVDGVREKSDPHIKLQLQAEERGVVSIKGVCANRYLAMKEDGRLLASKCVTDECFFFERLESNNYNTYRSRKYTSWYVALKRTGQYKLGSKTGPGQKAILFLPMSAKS
Torsin-1A (Homo sapiens), sequence (O14656 whole entry, looked up): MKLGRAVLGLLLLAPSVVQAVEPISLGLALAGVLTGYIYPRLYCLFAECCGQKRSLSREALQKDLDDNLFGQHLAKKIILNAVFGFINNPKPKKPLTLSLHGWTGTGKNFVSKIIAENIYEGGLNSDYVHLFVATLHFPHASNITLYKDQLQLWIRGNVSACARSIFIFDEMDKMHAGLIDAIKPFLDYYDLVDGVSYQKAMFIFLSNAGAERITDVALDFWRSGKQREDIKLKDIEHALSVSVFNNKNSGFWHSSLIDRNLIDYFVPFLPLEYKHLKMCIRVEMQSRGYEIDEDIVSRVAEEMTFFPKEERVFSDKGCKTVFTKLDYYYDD
Follistatin (Homo sapiens), sequence (P19883 whole entry, looked up): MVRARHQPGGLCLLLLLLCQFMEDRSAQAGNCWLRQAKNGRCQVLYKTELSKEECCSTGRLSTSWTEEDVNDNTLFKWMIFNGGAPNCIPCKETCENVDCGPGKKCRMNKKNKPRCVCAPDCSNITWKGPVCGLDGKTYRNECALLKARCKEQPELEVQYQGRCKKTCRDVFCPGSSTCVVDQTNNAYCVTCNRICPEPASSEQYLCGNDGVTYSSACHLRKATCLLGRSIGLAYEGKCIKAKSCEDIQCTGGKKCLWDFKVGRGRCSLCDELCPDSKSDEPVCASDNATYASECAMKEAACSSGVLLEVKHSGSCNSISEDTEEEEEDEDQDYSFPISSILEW

Take `COCCn1c(C(=O)N2CCCC2)cc2c1C[C@H]1CN(C(=O)c3ccccc3)[C@@](Cc3ccc(OC)cc3)(C(=O)OC)[C@@H]21`: the composite z-score in assay [1] is 2.34; in [2] it was 1.02; in assay [3], 1.89; in [4] it was 0.632; in assay [5] it was 0.417; in assay [6] it was -0.552. Besides, the composite z-score with Lefty1 is -0.0277; in [8] it was 1.06; in assay [10] it was 0.644; in assay [15], 2.01; in [16], 0.739; with Torsin-1A (Homo sapiens) [17], -0.141. Also, the composite z-score in the assay with Torsin-1A (Homo sapiens) [18] was 1.29; in assay [19], -0.89. For the same compound, the z-score was 0.766 in assay [7]; 0.438 (inactive) in assay [9]; -1.54 (inactive) in assay [11]; -0.2 (inactive) in assay [12]; -0.751 (inactive) in [13]; 0.699 (inactive) in assay [14].
On to `O=C1OCCC/C=C\[C@H]2OC34C=CCN(Cn5nnc6ccccc65)C(=O)[C@H]3N(CCCO)C(=O)[C@@H]4C12` (stereo not given in full), for which the composite z-score is 3.1 in assay [1]; -0.162 in assay [2]; -0.0245 in [3]; -1.94 in assay [4]; -0.99 in [5]; -1.06 in assay [6]. The composite z-score with Lefty1 was -0.517; in assay [8], -0.107; in assay [10], -0.8; in assay [15], -1.29; in [16], -0.182; in the assay with Torsin-1A (Homo sapiens) [17] it was -2.04. For the same compound, the composite z-score in the assay with Torsin-1A (Homo sapiens) [18] was 1.14; in [19] it was -0.144. Further, the z-score in assay [7] was -0.275; in assay [9] it was 0.656 (inactive); in assay [11], 0.464 (inactive); in assay [12] it was -0.354 (inactive); in assay [13] it was -0.623 (inactive); in assay [14] it was 0.168 (inactive).
On to `CCOC(=O)C1=CC[C@@H](c2ccccc2)N(S(=O)(=O)c2ccc(C)cc2)[C@H]1c1ccc(C#N)cc1`, for which the composite z-score was 1 in assay [1]; 1.19 in assay [2]; 0.456 in [3]; 0.931 in assay [4]; -0.0375 in [5]; -0.732 in [6]. Further, the composite z-score in the assay with Lefty1 was -0.507; in assay [8] it was 1.23; in [10] it was 0.344; in [15] it was 1.31; in assay [16] it was 0.066; with Torsin-1A (Homo sapiens) [17] it was -0.0412. Moreover, the composite z-score in the assay with Torsin-1A (Homo sapiens) [18] was 0.389; in assay [19], -0.428. Besides, the z-score in assay [7] is 2.11; in [9] it was 1.23 (inactive); in assay [11], -2.07 (inactive); in assay [12] it was 0.742 (inactive); in assay [13] it was 1.42 (inactive); in assay [14], 0.0633 (inactive).
On to `C[C@H]1C2[C@H](Cc3ccccc3)NC(=O)[C@]23C(=O)N[C@H](Cc2ccccc2)C(=O)N[C@H](Cc2ccccc2)C(=O)NC/C=C/CCC/C=C/C3[C@@H]2O[C@]12C` (stereo not given in full), for which the composite z-score in assay [1] was found to be 0.896; in [2], 1.18; in assay [3] it was 0.0256; in assay [4], 0.304; in assay [5], 1.08; in assay [6] it was 0.519. The composite z-score with Lefty1 was 1.56; in [8], 0.756; in assay [10] it was 0.127; in [15], -0.224; in [16], -0.149; in the assay with Torsin-1A (Homo sapiens) [17] it was 0.299. Further, the results for the composite z-score (with Torsin-1A (Homo sapiens) [18]; in [19]) were 0.225 and 0.843, respectively. Also, the z-score was -0.256 in [7]; -3.27 (inactive) in [9]; -2 (inactive) in assay [11]; 0.612 (inactive) in assay [12]; 1.3 (inactive) in assay [13]; -0.696 (inactive) in assay [14].
As to `C[n+]1ccc2ccc(O)cc2c1`, the composite z-score is 1.81 in [1]; -0.495 in assay [2]; 0.132 in [3]; -0.399 in [4]; 1.37 in assay [5]; 1.68 in assay [6]. Further, the composite z-score in the assay on Lefty1 was 1.54; in assay [8], -0.37; in assay [10] it was 0.247; in assay [15], -0.426; in [16] it was -0.0405; in the assay with Torsin-1A (Homo sapiens) [17] it was 2.27. Further, the figures for the composite z-score (in the assay with Torsin-1A (Homo sapiens) [18]; in [19]) were 1.19 and 1.95, respectively. Moreover, the z-score was -0.924 in assay [7]; 0.591 (inactive) in assay [9]; -0.289 (inactive) in assay [11]; 0.125 (inactive) in assay [12]; 0.389 (inactive) in assay [13]; -0.287 (inactive) in assay [14].
With `CS(=O)(=O)CCOC(=O)C1=CC(c2ccc(CO)cc2)=CC(c2cccs2)N(Cc2cccc(OC(F)(F)F)c2)C=C1C(=O)OCCS(C)(=O)=O` (stereo not given), the composite z-score came to 0.419 in [1]; 0.969 in assay [2]; 0.513 in assay [3]; 1.01 in assay [4]; 1.21 in assay [5]; 0.0903 in assay [6]. For the same compound, the composite z-score with Lefty1 turned out to be 0.836; in [8] it was 0.929; in assay [10], 0.104; in [15], 1.72; in assay [16], 0.0047; with Torsin-1A (Homo sapiens) [17] it was 1.45. For the same compound, the composite z-score with Torsin-1A (Homo sapiens) [18] was 0.543; in assay [19], 0.75. Besides, the z-score in assay [7] was 1.91; in assay [9], -1.86 (inactive); in assay [11] it was -3.67 (inactive); in [12] it was 0.676 (inactive); in assay [13], 0.695 (inactive); in assay [14], -2.12 (inactive).
With `C=CCC(OC(C)=O)[C@@H]1[C@@H](N(Cc2ccc(-c3cccc(C(F)(F)F)c3)o2)C(=O)c2ccc(C)cc2)c2cc(OCCCO)ccc2N1C(=O)c1ccc2ccccc2n1` (stereo not given in full), the composite z-score in [1] is -0.614; in assay [2] it was -0.369; in [3], -0.223; in assay [4], 0.33; in assay [5], 0.839; in assay [6], 0.131. Moreover, the composite z-score is 0.727 in the assay with Lefty1; 0.717 in [8]; 0.0861 in assay [10]; 0.256 in assay [15]; -0.151 in assay [16]; -0.138 with Torsin-1A (Homo sapiens) [17]. Moreover, the composite z-score with Torsin-1A (Homo sapiens) [18] was found to be 0.114; in assay [19] it was 0.978. The z-score in assay [7] was 0.61; in assay [9] it was -1.25 (inactive); in [11], 0.0775 (inactive); in [12] it was -0.293 (inactive); in [13], 0.395 (inactive); in assay [14], -0.0797 (inactive).
